High-throughput results from PubChem BioAssay.
The list is not random: actives were taken first. Their share in the collection is about 7.3%.
Vaccinia Venus = inhibitors of vaccinia virus (Venus reporter) | 330,000 tested, 0.46% active | AID 720580 | Potency, µM (titrated, usually from 36.5 µM), for the others: at the highest dose activity change, negative = inhibition, hits mostly inhibitors | Vaccinia virus Venus reporter expression, fluorescence; calls by dose curve; tested in A549 cells; note: potency is the fitted concentration of half-maximal effect; nearly all actives have a fitted effect of over 30% in size
HCV inhibitor = HCV inhibition; 340,000 tested, 3.4% active; AID 651820; Potency, µM (highest dose often 41.8 µM), for inactives: at the top dose activity change, negative = inhibition, actives largely listed as inhibitors; Huh7.5.1 HCVcc-Cre infection, luciferase reporter, 44 h; active = well fitted inhibition curve with a large enough effect; inconclusive = small, poorly fitted or top-dose-only effect, or another doubt; inactive = no such curve, though single readings can be large or run the other way; note: potency is the fitted concentration of half-maximal effect
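Cells (1,000/well) were plated 4 h before compound, then infected with HCVcc-Cre virus (~0.5 moi). After 44 h further culture, infection was read as luciferase luminescence following a 15 min substrate incubation at room temperature.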
FMDV inh = antivirals against foot and mouth disease virus | FMDV antiviral cell-based qHTS | Potency, µM (series often up to 57.9 µM), for inactives: at the top dose activity change, negative = inhibition, most hits filed as inhibitors | 410,000 tested, 1.2% active | AID 1159524; calls by dose curve; tested in HEK293T cells; note: read-out not given here; potency is the fitted concentration of half-maximal effect; nearly all actives have a fitted effect of over 45% in size
HCMV inh = blocks human cytomegalovirus replication | HFF cells, HCMV-luciferase reporter, 72 h; active compounds read low | activity change, negative = inhibition, % at 57.5 µM | 410,000 tested, 4.5% active | AID 1259415; in the data active = activity change below about -60%; inconclusive = no clear call, values can overlap the other calls; inactive = above about -39%
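After 16 h attachment at 37C, HFF cells received test compound and HCMV-luciferase (1 PFU/cell); reporter luminescence read 72 h later, data normalized against buffer-only and known inhibitor Salinomycin.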
VACV mCherry inh = vaccinia inhibition (mCherry reporter); 310,000 tested, 0.63% active; Potency, µM (top dose mostly 36.5 µM), without a hit: at the highest dose activity change, negative = inhibition, actives largely listed as inhibitors; Vaccinia virus mCherry reporter infection, fluorescence; calls by dose curve; tested in A549 cells; note: potency is the fitted concentration of half-maximal effect; nearly all actives have a fitted effect of over 35% in size
Active calls of the source: *. % is set by controls: 0 for no effect and ±100 for the full control effect.

How did Cc1cc(C)cc(Cn2c3ccc(NC(=O)NCCc4cccs4)cc3c(=O)n2C)c1 do in these assays?
Vaccinia Venus: -10%; FMDV inh: 57%; HCMV inh: 8; VACV mCherry inh: 1%

How did CCN(CC)S(=O)(=O)c1ccc(C)c(NC(=S)N2CCN(C/C=C/c3ccccc3)CC2)c1 do in these assays?
Vaccinia Venus: inconclusive; HCV inhibitor: 8.9µM*; FMDV inh: inconclusive; HCMV inh: inconclusive; VACV mCherry inh: inconclusive

Results for Cc1nc(Cl)c(C(=O)NCc2ccccc2)c(C)c1Cl ?
Vaccinia Venus: -11%; HCV inhibitor: -1%; FMDV inh: -2%; HCMV inh: -70*; VACV mCherry inh: inactive

What do the screens show for `N#Cc1cc(-c2ccccc2)[nH]c1-c1nccc2ccccc12`?
Vaccinia Venus: inconclusive; HCV inhibitor: inconclusive; FMDV inh: 28µM*; HCMV inh: inconclusive; VACV mCherry inh: inconclusive

Results for Cc1cc(C(=O)CSc2n[nH]c(N)n2)c(C)n1-c1ccccc1 ?
HCV inhibitor: 11µM*; FMDV inh: 25%; HCMV inh: 75

Results for CCN(CC)C(=O)C(=O)c1cccn1-c1cccc(OC)c1C#N ?
HCV inhibitor: 9%; FMDV inh: -12%; HCMV inh: -25

What do the screens show for `O=C(CCN1C(=O)/C(=C/c2ccc(F)cc2)SC1=S)N[C@@H](CO)Cc1ccccc1`?
HCV inhibitor: inconclusive; FMDV inh: 0%; HCMV inh: -64*

How did O=C(COC(=O)c1c2ccccc2cc2ccccc12)NCC(F)(F)F do in these assays?
Vaccinia Venus: inconclusive; HCV inhibitor: 11µM*; FMDV inh: -9%; HCMV inh: -19; VACV mCherry inh: -23%

Results for O=C(Nc1ccc2nc(-c3cccs3)c(-c3cccs3)nc2c1)NC1CC1 ?
HCV inhibitor: 25µM*; FMDV inh: -24%; HCMV inh: -38

How did NC1(CO)COC(c2ccccc2)OC1 (stereo not drawn) do in these assays?
Vaccinia Venus: inconclusive; FMDV inh: 0%; HCMV inh: -28; VACV mCherry inh: inconclusive

How did Cc1cc(=O)[nH]c2nnc(SCc3ccc(Cl)c(Cl)c3)n12 do in these assays?
Vaccinia Venus: -20%; FMDV inh: 11%; HCMV inh: 58; VACV mCherry inh: -7%

What do the screens show for `Cc1oc2cc3oc(=O)c(CCC(=O)N4CCCCC4)c(C)c3cc2c1C`?
Vaccinia Venus: -5%; FMDV inh: 24%; HCMV inh: 30; VACV mCherry inh: -16%

How did COc1ccc([C@H]2C[C@@H](n3cc(C4CC4)nn3)[C@H](O)CN2CC2CCCCC2)cc1 do in these assays?
Vaccinia Venus: -22%; FMDV inh: inconclusive; HCMV inh: 11; VACV mCherry inh: 0%

What do the screens show for `Cc1cc(C)c2c(NC(=O)CCl)nn(C)c2n1`?
Vaccinia Venus: inconclusive; HCV inhibitor: inconclusive; FMDV inh: inconclusive; HCMV inh: -110*; VACV mCherry inh: 4.5µM*

Results for CC1(C)NC(=O)N(CC(=O)N2CCN(c3ccc([N+](=O)[O-])cc3)CC2)C1=O ?
HCV inhibitor: -14%; FMDV inh: -21%; HCMV inh: -2

How did C=C(c1ccccc1)[C@@H](C#N)C1CCCC1 do in these assays?
HCMV inh: -15

Results for COC(=O)c1cc2c(n1S(=O)(=O)c1ccc(C)cc1)C(=O)C(=O)c1[nH]cc(C(=O)OCc3ccccc3)c1-2 ?
Vaccinia Venus: 2.5µM*; HCV inhibitor: inconclusive; FMDV inh: 11µM*; VACV mCherry inh: 2.2µM*

How did COc1ccccc1C(=O)COC(=O)CCNS(=O)(=O)c1ccc(C)c(C)c1 do in these assays?
Vaccinia Venus: -16%; HCV inhibitor: -9%; FMDV inh: 17%; HCMV inh: -12; VACV mCherry inh: -16%

What do the screens show for `COc1ccc(/C=N/Nc2snc(SC)c2C#N)cc1OC`?
Vaccinia Venus: -29%; HCV inhibitor: inconclusive; FMDV inh: -2%; HCMV inh: 82

Results for Cc1ccc(-c2csc(NC(=O)C[n+]3cc(-c4ccc(C)cc4)n4c3CCC4)n2)cc1 ?
Vaccinia Venus: inconclusive; HCV inhibitor: 3.5µM*; FMDV inh: 0%; HCMV inh: -27; VACV mCherry inh: inconclusive

What do the screens show for `Cc1cccc(NC(=O)c2cc(-c3ccccn3)nc3ccccc23)c1C`?
Vaccinia Venus: -13%; HCV inhibitor: inconclusive; FMDV inh: 14µM*; HCMV inh: -37; VACV mCherry inh: -18%

How did CCOc1ccccc1C1CC(=O)Nc2cc(C)c(C)cc21 (stereo not drawn) do in these assays?
HCV inhibitor: inconclusive; FMDV inh: -18%; HCMV inh: -19
